A short description of test [1]: BSK_hDFCGF_Proliferation: Cell Proliferation Assessment in the BioMAP Diversity Plus: hDFCGF Assay (AID 2283059).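 Further: curves fitted for both rise and fall of signal versus DMSO baseline.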 Particulars: primary human foreskin fibroblasts. The method, boiled down:
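Primary human foreskin fibroblasts, sub-confluent; […]; 10% TCA fix, 0.1% SRB stain, A560 total protein. Gain/loss fitted bidirectionally vs DMSO control.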

A short description of test [2]: BSK_hDFCGF_SRB: Viability Assessment in the BioMAP Diversity Plus: hDFCGF Assay (AID 2283061).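 Further: cells exposed to compound for 24 h before the read.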 Particulars: primary human foreskin fibroblasts. The gist of the method:
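Human foreskin primary fibroblasts were treated with compound and assessed 24 h after dosing. Total protein was measured by sulforhodamine B staining (0.1% SRB after 10% TCA fixation, 560 nm read) as a cytotoxicity marker, with bidirectional fitting against DMSO baseline.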

Read-out in test [3]: TIMP metallopeptidase inhibitor 1 (TIMP1), TIMP1 (gene 7076)
The test is described as follows: BSK_hDFCGF_TIMP1: BioMAP Diversity Plus: hDFCGF Assay for TIMP metallopeptidase inhibitor 1 (TIMP1) Biomarker Activity (AID 2283062). Particulars: primary human foreskin fibroblasts; actives raise or lower the signal. The method, boiled down: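 Primary human foreskin fibroblasts in the hDFCGF system were dosed with compound for 24 h, then TIMP-1 was measured by ELISA. Activity was fitted bidirectionally relative to DMSO control; parallel SRB staining assessed cytotoxicity.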

Read-out in test [4]: Vascular cell adhesion molecule 1 (VCAM1), VCAM1 (gene 7412)
Briefly: BSK_hDFCGF_VCAM1: BioMAP Diversity Plus: hDFCGF Assay for Vascular cell adhesion molecule 1 (VCAM1) Biomarker Activity (AID 2283065).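 On AC50: VCAM-1 protein level quantified by ELISA after 24 h chemical exposure.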 Particulars: primary human foreskin fibroblasts; actives raise or lower the signal. The method, boiled down: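 Primary human foreskin fibroblasts (hDFCGF system) were dosed with chemical and VCAM-1 was measured by ELISA 24 h later. Bidirectional curve fitting used DMSO as negative control and activity baseline.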

Read-out in test [5]: Plasminogen activator inhibitor-1 (PAI1), SERPINE1 (gene 5054)
The test is described as follows: BSK_hDFCGF_PAI1: BioMAP Diversity Plus: hDFCGF Assay for Plasminogen activator inhibitor-1 (PAI1) Biomarker Activity (AID 2283066). Particulars: primary human foreskin fibroblasts; actives raise or lower the signal. The gist of the method: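 Human foreskin fibroblasts in the hDFCGF system were dosed with compound for 24 h; PAI-1 was quantified by ELISA. Bidirectional curve fitting used DMSO as negative control and baseline.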

Read-out in test [6]: Intercellular Adhesion Molecule 1 (ICAM1), ICAM1 (gene 3383)
The test is described as follows: BSK_KF3CT_ICAM1: BioMAP Diversity Plus: KF3CT Assay for Intercellular Adhesion Molecule 1 (ICAM1) Biomarker Activity (AID 2283067). Particulars: primary human keratinocytes with fibroblasts; actives raise or lower the signal. The method, boiled down:
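Human keratinocyte plus foreskin fibroblast primary co-culture was exposed to chemical for 24 h. ICAM-1 was then quantified by ELISA, and the data were fit bidirectionally against DMSO as the negative control and baseline.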

Read-out in test [7]: Interferon-gamma inducible Protein 10 (IP10), CXCL10 (gene 3627)
Briefly: BSK_KF3CT_IP10: BioMAP Diversity Plus: KF3CT Assay for Interferon-gamma inducible Protein 10 (IP10) Biomarker Activity (AID 2283068). Particulars: primary human keratinocytes with fibroblasts; actives raise or lower the signal. The gist of the method:
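In a primary skin co-culture of keratinocytes and fibroblasts, IP-10 is quantified by ELISA at 24 h after dosing. SRB staining of parallel wells monitors overt toxicity. Curves are fitted both directions against DMSO.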

A short description of test [8]: BSK_KF3CT_SRB: Viability Assessment in the BioMAP Diversity Plus: KF3CT Assay (AID 2283069).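 Further: fitted for both signal gain and loss against DMSO baseline.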 Particulars: primary human keratinocytes with fibroblasts. The gist of the method: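 Keratinocytes co-cultured with foreskin fibroblasts (human primary); chemical added, 24 h; fix 10% TCA, stain 0.1% SRB, A560. Bidirectional fit vs DMSO.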
Read-out in test [9]: Interleukin-1 alpha (IL1a), IL1A (gene 3552)
The test is described as follows: BSK_KF3CT_IL1a: BioMAP Diversity Plus: KF3CT Assay for Interleukin-1 alpha (IL1a) Biomarker Activity (AID 2283070). Particulars: primary human keratinocytes with fibroblasts; actives raise or lower the signal. The method, boiled down: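 Chemicals were dosed onto co-cultured human keratinocytes and foreskin fibroblasts, IL-1a was quantified by ELISA at 24 h, and activity was fitted in both directions relative to DMSO controls.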

Read-out in test [10]: TIMP metallopeptidase inhibitor 2 (TIMP2), TIMP2 (gene 7077)
Briefly: BSK_KF3CT_TIMP2: BioMAP Diversity Plus: KF3CT Assay for TIMP metallopeptidase inhibitor 2 (TIMP2) Biomarker Activity (AID 2283071). Particulars: primary human keratinocytes with fibroblasts; actives raise or lower the signal. The gist of the method:
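Human primary keratinocyte/foreskin fibroblast co-culture dosed with chemical and sampled at 24 h. TIMP-2 levels quantified by ELISA; bidirectional fitting against DMSO negative control as baseline.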

Read-out in test [11]: C-C motif chemokine 2 (Homo sapiens) (UniProt P13500)
The test is described as follows: BSK_KF3CT_MCP1: BioMAP Diversity Plus: KF3CT Assay for Monocyte Chemoattractant Protein 1 (MCP1/CCL2) Biomarker Activity (AID 2283073). Particulars: primary human keratinocytes with fibroblasts; actives raise or lower the signal. The method, boiled down: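 Human keratinocyte plus foreskin fibroblast primary co-culture exposed to chemical for 24 h. MCP-1 levels measured by ELISA. Bidirectional curve fitting relative to DMSO negative control as baseline.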

Read-out in test [12]: Matrix Metallopeptidase 9 (MMP9), MMP9 (gene 4318)
The test is described as follows: BSK_KF3CT_MMP9: BioMAP Diversity Plus: KF3CT Assay for Matrix Metallopeptidase 9 (MMP9) Biomarker Activity (AID 2283074).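 On AC50: MMP9 protein level quantified by ELISA in the co-culture.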 Particulars: primary human keratinocytes with fibroblasts; actives raise or lower the signal. The method, boiled down: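 Human keratinocyte/foreskin fibroblast co-culture; compound added; 24 h; MMP-9 by ELISA; bidirectional fit vs DMSO baseline.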

Read-out in test [13]: urokinase plasminogen activator (uPA), PLAU (gene 5328)
The test is described as follows: BSK_KF3CT_uPA: BioMAP Diversity Plus: KF3CT Assay for urokinase plasminogen activator (uPA) Biomarker Activity (AID 2283075). Particulars: primary human keratinocytes with fibroblasts; actives raise or lower the signal. The method, boiled down: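 ELISA readout of uPA, analyzed for signal gain or loss relative to DMSO, from a human primary keratinocyte–foreskin fibroblast co-culture measured 24 h after chemical treatment.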

Read-out in test [14]: E-selectin (Homo sapiens) (UniProt P16581)
The test is described as follows: BSK_LPS_Eselectin: BioMAP Diversity Plus: LPS Assay for Eselectin Biomarker Activity (AID 2283077). Particulars: primary human HUVEC with PBMC; actives raise or lower the signal. The method, boiled down: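 Human umbilical vein endothelial cells co-cultured with peripheral blood mononuclear cells under LPS stimulation; E-selectin measured by ELISA 24 h after chemical dosing. Activity fitted bidirectionally against DMSO as negative control and baseline.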

Read-out in test [15]: Interleukin-8 (IL8), CXCL8 (gene 3576)
Briefly: BSK_LPS_IL8: BioMAP Diversity Plus: LPS Assay for Interleukin-8 (IL8) Biomarker Activity (AID 2283078). Particulars: primary human HUVEC with PBMC; actives raise or lower the signal. The method, boiled down: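 Human umbilical vein endothelial cells co-cultured with PBMC were stimulated with LPS; IL-8 levels were measured by ELISA 24 h after chemical dosing. Activity was fitted bidirectionally against DMSO as negative control and baseline.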

A short description of test [16]: BSK_LPS_SRB: Viability Assessment in the BioMAP Diversity Plus: LPS Assay (AID 2283079).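 Further: total protein by sulforhodamine B absorbance as a cytotoxicity measure; measured one day after compound addition; fitted in both directions against DMSO so loss or gain of signal counts.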 Particulars: primary human HUVEC with PBMC. The method, boiled down: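 Human umbilical vein endothelial cells co-cultured with PBMC (LPS system) were dosed for 24 h. Total protein was stained with 0.1% sulforhodamine B after 10% TCA fixation, read at 560 nm, and fitted bidirectionally against DMSO baseline.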

Read-out in test [17]: Monocyte Chemoattractant Protein-1 (MCP1), CCL2 (gene 6347)
Briefly: BSK_LPS_MCP1: BioMAP Diversity Plus: LPS Assay for Monocyte Chemoattractant Protein-1 (MCP1) Biomarker Activity (AID 2283081).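 On AC50: secreted MCP-1 protein quantified by ELISA in culture supernatant.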 Particulars: primary human HUVEC with PBMC; actives raise or lower the signal. The gist of the method:
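HUVEC plus PBMC co-culture (human primary cells, LPS system) exposed to test chemical for 24 h; MCP-1 measured by ELISA. Bidirectional curve fitting against DMSO baseline; parallel SRB total-protein staining flags overt cytotoxicity.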

Test [18] in a line: BSK_LPS_PGE2: BioMAP Diversity Plus: LPS Assay for Prostaglandin E2 (PGE2) Biomarker Activity (AID 2283082). Particulars: primary human HUVEC with PBMC; actives raise or lower the signal. The gist of the method:
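HUVEC plus PBMC co-culture stimulated with LPS; secreted PGE2 quantified by ELISA 24 h after chemical dosing. Activity fitted bidirectionally against DMSO as negative control and baseline; parallel SRB total-protein staining served as cytotoxicity check.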

Read-out in test [19]: Macrophage colony-stimulating factor (MCSF), CSF1 (gene 1435)
Briefly: BSK_LPS_MCSF: BioMAP Diversity Plus: LPS Assay for Macrophage colony-stimulating factor (MCSF) Biomarker Activity (AID 2283083). Particulars: primary human HUVEC with PBMC; actives raise or lower the signal. The gist of the method:
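Human umbilical vein endothelial cells co-cultured with peripheral blood mononuclear cells were exposed to compound for 24 h. M-CSF levels were measured by ELISA, and bidirectional curve fitting used DMSO as the negative control and baseline.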

Read-out in test [20]: Tissue Factor, F3 (gene 2152)
The test is described as follows: BSK_LPS_TissueFactor: BioMAP Diversity Plus: LPS Assay for Tissue Factor Biomarker Activity (AID 2283084). Particulars: primary human HUVEC with PBMC; actives raise or lower the signal. The method, boiled down:
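Human umbilical vein endothelial cells co-cultured with peripheral blood mononuclear cells were dosed and stimulated with LPS. Cell-surface CD142 was quantified by ELISA at 24 h. Activity was fitted bidirectionally against DMSO baseline.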

This passage reports outcome and AC50 results from PubChem BioAssay (EPA / NIEHS).

The source made the active and inactive calls. How the source made its calls: active means hit-call score of the fitted dose curve at least 0.9, where 1 is the maximum; inactive means score below 0.9.

By AC50 is commonly meant the concentration giving half of the maximal activity seen.

Sequence of E-selectin (Homo sapiens) (P16581 whole entry, looked up): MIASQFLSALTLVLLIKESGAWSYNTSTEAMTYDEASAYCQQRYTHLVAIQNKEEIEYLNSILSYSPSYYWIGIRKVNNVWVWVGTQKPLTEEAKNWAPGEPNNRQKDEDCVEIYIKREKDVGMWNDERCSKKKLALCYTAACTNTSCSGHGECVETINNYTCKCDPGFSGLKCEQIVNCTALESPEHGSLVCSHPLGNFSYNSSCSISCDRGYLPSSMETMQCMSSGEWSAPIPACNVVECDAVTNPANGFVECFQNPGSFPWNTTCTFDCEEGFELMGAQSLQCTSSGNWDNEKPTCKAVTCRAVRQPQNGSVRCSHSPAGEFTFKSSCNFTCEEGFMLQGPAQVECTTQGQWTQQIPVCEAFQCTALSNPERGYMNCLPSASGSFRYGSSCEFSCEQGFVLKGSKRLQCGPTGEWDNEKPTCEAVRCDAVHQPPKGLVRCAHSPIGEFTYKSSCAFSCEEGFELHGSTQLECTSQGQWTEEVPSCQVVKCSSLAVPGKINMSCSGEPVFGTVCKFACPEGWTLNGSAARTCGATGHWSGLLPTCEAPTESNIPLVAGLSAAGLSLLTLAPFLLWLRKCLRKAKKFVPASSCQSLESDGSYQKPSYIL

For `CN(C)CCC(c1ccc(Cl)cc1)c1ccccn1` (stereo not given), the outcome in test [1], in test [2], in test [3], in test [4], in test [5] and in [6] was inactive. The result in test [7], in test [8], in test [9], in test [10], in test [11] and in test [12] was inactive. The result in [13], in test [14], in test [15], in [16], in [17] and in [18] was inactive. For the same molecule, the result in test [19] and in [20] was inactive.

In the case of `CCCCCCCCCCCCCCCCCC[N+](C)(C)C`, the AC50 in test [1] is 0.388 µM (active); in [2] it was 1.34 µM (active); in test [3], 3.47 µM (active); in test [4] it was 2.33 µM (active); in test [5], 1.13 µM (active); in test [6] it was 3.6 µM (active). The AC50 in test [7] is 3.66 µM (active); in test [8] it was 2.49 µM (active); in test [9], 6.81 µM (active); in [10] it was 1.2 µM (active); in [11], 3.36 µM (active); in test [12], 3.32 µM (active). The AC50 in test [13] was 3.33 µM (active); in [14], 8.27 µM (active); in [15], 7.3 µM (active); in test [16], 2.72 µM (active); in [17], 3.66 µM (active); in test [19], 5 µM (active). In [20], the AC50 was 8.03 µM (active). Also, the result in test [18] was inactive.

For the molecule `COC(=O)/C=C\C(=O)OC`, the result in test [1], in [2], in test [3], in test [4], in test [5] and in [6] was inactive. The result in test [7], in test [8], in [9], in test [10], in test [11] and in test [12] was inactive. The result in [13], in test [14], in test [15], in [16], in [17] and in test [18] was inactive. Besides, the outcome in [19] and in test [20] was inactive.

In the case of `CC(C)CC(=O)CC(C)CC(C)C` (stereo not given), the AC50 was 39.5 µM (active) in test [1]; 34.7 µM (active) in test [2]; 32.2 µM (active) in test [5]; 31.8 µM (active) in test [6]; 36.7 µM (active) in test [8]; 35 µM (active) in [9]. Also, the half-maximal activity concentration (AC50) in test [10] was 32.2 µM (active); in test [11] it was 37.1 µM (active); in test [12], 36.4 µM (active); in test [13] it was 30.4 µM (active); in [14] it was 29.6 µM (active); in [16] it was 31.7 µM (active). The result in test [3], in [4], in test [7], in test [15], in [17] and in test [18] was inactive. Also, the result in [19] and in [20] was inactive.
